For some of these results: Entries with a potency or affinity are not part of this list.
What was measured:
Set-up in all cases: scale not given: direction of the effect not stated beside the values
[1] = target: Protein translocase subunit SecA (Escherichia coli (strain K12)) (UniProt P10408); assay: Assay to Identify E. coli SecA ATPase Inhibitors; assay type: functional; details: 30 µM
[2] = target: T1, Ubiquitin-activating enzyme e1, putative (Leishmania donovani (strain BPK282A1)) (UniProt E9BSI1); assay: Leishmania donovani Ubiquitin Activating Enzyme (LdE1); assay type: functional; details: 30 µM
T1 sequence (whole entry): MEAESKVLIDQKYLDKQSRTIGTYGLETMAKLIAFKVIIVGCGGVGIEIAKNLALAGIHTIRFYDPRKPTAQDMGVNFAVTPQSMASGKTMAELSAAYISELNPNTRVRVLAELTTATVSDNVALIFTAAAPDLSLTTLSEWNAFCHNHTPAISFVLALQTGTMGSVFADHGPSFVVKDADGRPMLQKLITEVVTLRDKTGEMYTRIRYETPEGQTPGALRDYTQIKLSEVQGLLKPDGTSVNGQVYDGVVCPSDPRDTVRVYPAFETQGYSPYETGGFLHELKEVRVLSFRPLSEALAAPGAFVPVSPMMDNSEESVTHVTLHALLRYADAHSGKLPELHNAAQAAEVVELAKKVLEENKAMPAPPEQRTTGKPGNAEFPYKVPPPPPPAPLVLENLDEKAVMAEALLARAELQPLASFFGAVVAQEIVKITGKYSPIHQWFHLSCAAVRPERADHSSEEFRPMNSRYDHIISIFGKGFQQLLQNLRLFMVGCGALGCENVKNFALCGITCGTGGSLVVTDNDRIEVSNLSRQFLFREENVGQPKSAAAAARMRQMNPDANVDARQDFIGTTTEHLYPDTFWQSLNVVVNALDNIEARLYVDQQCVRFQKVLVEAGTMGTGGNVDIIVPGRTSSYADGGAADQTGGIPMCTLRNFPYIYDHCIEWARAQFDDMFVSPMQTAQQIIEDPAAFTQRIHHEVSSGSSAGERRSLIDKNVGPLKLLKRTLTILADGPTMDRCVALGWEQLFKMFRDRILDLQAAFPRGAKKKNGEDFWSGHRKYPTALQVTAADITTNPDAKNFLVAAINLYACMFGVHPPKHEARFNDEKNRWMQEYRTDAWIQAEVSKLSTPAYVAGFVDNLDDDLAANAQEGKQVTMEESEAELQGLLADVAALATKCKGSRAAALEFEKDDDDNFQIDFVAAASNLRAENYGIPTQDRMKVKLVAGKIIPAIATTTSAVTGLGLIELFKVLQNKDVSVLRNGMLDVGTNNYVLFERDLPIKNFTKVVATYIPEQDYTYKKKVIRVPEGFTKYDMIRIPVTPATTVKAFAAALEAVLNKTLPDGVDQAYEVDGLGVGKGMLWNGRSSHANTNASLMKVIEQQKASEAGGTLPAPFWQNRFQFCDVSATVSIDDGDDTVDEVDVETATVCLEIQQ

[3] = target: AMP-activated protein kinase, AMPK (Homo sapiens) (UniProt P54646+O43741+P54619+Q9UGJ0+Q9Y478+Q13131+Q9UGI9); assay: AMP-dependent Kinase enzyme assay. An in vitro enzyme assay that detects ADP turnover that is directly proportional to AMPK activity. This uses naive AMPK that is activated during the assay with MK-8722; assay type: functional; details: 30 µM
[4] = target: Sialic acid-binding Ig-like lectin 9 (Homo sapiens) (UniProt Q9Y336); assay: Hs-Siglec9 ALPHAscreen SOP 20170721; details: 10 µM
Trypanosoma cruzi = assay: Trypanosoma cruzi phosphomannomutase and mannose-1-phosphate guanylyltransferase assay; assay type: functional; details: 10 µM
[5] = target: T2, Arginase-2, mitochondrial (Homo sapiens) (UniProt P78540); assay: in vitro enzyme assay to detect the production of urea directly proportional to the activity of Arginase II; assay type: functional; details: 33.3 µM; note: in the data most compounds retested in dose-response had high values
T2 sequence (whole entry): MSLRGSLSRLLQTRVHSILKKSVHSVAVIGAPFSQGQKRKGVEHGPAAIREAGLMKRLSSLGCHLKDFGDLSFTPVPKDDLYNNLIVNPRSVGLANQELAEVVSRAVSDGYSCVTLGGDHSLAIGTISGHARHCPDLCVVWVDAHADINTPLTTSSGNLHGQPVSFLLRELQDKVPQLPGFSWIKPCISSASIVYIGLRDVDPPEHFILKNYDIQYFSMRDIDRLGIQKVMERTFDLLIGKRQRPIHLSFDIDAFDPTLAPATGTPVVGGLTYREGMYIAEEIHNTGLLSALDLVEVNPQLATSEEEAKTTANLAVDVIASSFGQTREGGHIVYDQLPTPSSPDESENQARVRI

[6] = target: T3, Proteasome subunit beta (Trypanosoma cruzi) (UniProt O96673); assay: Trypanosoma cruzi proteasome chymotrypsin-like activity (TcProtChymo) assay.; note: in the data most compounds retested in dose-response had high values; assay type: functional; details: 9.37 µM
T3 sequence (whole entry): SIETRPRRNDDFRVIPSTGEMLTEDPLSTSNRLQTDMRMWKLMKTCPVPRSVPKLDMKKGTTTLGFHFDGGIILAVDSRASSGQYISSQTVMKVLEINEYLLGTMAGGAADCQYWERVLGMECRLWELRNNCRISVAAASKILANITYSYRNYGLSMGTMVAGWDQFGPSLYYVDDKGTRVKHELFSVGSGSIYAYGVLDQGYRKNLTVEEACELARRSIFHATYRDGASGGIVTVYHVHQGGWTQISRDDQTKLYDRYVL

Homo sapiens = organism: Homo sapiens; assay: To identify inhibition of the IFN signalling (Jak-Stat) pathway via expression of an eGFP reporter gene under the control of an IFN-stimulated response element (ISRE) containing MxA promoter.; assay type: functional; details: 30 µM
[7] = target: T4, Tyrosyl-tRNA synthetase, putative (Trypanosoma cruzi (strain CL Brener)) (UniProt Q4DSP6); assay: Trypanosoma cruzi tyrosyl tRNA synthetase (TcYRS) _High Tyrosine SOP; assay type: functional; details: 30 µM; note: in the data most compounds retested in dose-response had high values
T4 sequence (whole entry): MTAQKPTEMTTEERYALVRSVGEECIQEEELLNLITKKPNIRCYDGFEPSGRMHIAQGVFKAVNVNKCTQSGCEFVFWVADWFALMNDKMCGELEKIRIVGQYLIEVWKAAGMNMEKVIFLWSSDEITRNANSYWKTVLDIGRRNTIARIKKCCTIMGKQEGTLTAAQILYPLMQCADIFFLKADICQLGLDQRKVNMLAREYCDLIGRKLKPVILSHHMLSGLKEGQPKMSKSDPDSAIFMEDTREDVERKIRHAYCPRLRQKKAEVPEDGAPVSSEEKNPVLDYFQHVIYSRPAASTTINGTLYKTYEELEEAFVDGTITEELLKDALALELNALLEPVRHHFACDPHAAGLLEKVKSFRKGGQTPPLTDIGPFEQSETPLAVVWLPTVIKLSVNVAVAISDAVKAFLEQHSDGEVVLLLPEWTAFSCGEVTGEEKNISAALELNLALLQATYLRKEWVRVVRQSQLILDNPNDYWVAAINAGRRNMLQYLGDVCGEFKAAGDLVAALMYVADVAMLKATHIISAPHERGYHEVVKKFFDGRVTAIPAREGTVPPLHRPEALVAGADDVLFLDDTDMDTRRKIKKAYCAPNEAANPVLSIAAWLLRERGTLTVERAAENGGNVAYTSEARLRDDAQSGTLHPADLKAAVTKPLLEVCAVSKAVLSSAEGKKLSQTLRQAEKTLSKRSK

[8] = target: T4, Tyrosyl-tRNA synthetase, putative (Trypanosoma cruzi (strain CL Brener)); assay: Trypanosoma cruzi tyrosyl tRNA synthetase (TcYRS) SOP; assay type: functional; details: 30 µM
[9] = target: Chromo domain-containing protein 1 (Saccharomyces cerevisiae (strain ATCC 204508 / S288c) (Baker's yeast)) (UniProt P32657); assay: ScCHD-1 Enzyme Inhibition Assay; assay type: functional; details: 30 µM; note: in the data most compounds retested in dose-response had high values
Chromo domain-containing protein 1 (Saccharomyces cerevisiae (strain ATCC 204508 / S288c) (Baker's yeast)), sequence (P32657 whole entry, the tested form may be a part): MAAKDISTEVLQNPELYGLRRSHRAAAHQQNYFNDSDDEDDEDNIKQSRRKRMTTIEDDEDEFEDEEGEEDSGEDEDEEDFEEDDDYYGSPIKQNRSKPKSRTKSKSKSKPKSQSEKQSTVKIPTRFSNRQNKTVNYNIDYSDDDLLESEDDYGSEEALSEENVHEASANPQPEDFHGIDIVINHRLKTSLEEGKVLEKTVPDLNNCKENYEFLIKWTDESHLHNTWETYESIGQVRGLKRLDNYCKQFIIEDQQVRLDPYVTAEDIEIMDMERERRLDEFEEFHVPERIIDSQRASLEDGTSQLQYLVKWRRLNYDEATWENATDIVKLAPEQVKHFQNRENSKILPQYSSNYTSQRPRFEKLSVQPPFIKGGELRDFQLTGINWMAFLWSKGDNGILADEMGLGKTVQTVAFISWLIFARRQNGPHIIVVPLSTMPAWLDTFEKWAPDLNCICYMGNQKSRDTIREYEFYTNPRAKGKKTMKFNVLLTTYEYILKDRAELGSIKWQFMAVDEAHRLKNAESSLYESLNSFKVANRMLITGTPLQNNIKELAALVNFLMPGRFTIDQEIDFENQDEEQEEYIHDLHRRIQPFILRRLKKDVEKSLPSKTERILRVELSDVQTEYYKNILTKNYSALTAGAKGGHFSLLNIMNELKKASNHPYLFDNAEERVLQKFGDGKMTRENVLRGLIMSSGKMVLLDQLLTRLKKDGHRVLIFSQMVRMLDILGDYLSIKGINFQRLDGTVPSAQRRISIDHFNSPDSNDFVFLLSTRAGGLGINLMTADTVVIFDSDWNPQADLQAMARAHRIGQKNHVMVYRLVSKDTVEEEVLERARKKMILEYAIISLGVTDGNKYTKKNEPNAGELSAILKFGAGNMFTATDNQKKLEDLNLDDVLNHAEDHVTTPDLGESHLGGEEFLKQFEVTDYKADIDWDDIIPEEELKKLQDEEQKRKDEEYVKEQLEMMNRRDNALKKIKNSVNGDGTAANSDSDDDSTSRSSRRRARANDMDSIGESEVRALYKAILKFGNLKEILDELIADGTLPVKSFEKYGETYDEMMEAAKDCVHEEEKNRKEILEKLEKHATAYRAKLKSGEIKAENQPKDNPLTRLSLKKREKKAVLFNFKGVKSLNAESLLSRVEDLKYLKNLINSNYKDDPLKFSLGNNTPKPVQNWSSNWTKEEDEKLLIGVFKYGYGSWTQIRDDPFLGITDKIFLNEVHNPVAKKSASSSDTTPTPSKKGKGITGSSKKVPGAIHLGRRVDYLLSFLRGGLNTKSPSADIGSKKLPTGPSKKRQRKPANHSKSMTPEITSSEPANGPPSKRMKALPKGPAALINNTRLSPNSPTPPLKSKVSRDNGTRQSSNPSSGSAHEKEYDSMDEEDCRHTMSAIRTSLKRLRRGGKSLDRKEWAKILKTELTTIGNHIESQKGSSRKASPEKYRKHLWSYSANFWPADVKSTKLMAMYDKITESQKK

Protein translocase subunit SecA (Escherichia coli (strain K12)), sequence (P10408 whole entry): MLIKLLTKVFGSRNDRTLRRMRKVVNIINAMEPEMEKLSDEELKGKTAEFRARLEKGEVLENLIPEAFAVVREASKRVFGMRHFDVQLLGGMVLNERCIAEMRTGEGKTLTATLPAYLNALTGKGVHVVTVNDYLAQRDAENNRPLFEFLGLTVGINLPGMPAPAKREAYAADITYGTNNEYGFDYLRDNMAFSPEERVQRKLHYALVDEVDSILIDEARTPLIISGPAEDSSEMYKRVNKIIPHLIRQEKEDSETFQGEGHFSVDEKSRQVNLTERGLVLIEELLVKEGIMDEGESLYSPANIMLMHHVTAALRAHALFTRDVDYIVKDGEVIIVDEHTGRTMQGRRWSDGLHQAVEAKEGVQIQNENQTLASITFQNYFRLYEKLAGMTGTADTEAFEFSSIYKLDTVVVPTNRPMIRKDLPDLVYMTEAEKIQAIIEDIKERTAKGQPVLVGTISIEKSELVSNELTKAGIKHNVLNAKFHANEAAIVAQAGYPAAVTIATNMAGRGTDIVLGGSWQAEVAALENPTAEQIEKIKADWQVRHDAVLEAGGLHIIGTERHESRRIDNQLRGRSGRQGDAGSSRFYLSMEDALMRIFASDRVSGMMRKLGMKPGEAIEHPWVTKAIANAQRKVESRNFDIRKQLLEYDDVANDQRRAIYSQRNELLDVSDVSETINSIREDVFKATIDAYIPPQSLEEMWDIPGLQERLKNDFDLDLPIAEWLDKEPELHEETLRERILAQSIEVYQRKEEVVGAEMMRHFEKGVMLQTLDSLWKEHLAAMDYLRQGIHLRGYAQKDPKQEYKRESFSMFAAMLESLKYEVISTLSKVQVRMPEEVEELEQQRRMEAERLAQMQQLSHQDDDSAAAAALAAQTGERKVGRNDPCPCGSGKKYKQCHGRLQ
Sialic acid-binding Ig-like lectin 9 (Homo sapiens), sequence (Q9Y336 whole entry): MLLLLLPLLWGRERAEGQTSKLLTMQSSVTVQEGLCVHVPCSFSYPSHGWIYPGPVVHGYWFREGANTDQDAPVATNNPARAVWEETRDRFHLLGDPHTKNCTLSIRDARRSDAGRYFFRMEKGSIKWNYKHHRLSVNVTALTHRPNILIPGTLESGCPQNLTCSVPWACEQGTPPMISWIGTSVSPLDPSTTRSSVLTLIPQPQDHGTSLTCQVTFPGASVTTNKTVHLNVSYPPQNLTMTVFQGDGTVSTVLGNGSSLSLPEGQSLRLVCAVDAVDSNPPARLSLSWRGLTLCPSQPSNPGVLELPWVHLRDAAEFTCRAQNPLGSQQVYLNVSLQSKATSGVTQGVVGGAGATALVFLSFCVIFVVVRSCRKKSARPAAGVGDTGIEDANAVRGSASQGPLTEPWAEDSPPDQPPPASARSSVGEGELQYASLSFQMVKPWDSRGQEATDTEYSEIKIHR

SMILES | Percent Effect [1] | Percent Effect [2] | Percent Effect [3] | Percent Effect [4] | Percent Effect (Trypanosoma cruzi) | Percent Effect [5] | Percent Effect [6] | Percent Effect (Homo sapiens) | Percent Effect [7] | Percent Effect [8] | Percent Effect [9]
Cc1cnn(CCNCc2csc(-c3cccs3)n2)c1 | -2.47% | -2.63% | 5.67% | 8% | -0.564% | -1.92% | 13.7% | 0.0858% | -3.43% | 0% | 6.81%
O=C(Cc1ccc2c(c1)CCC2)NCCNc1ncccn1 | -2.76% | 21.1% | 0.848% | 1.21% | 2.89% | 3.96% | 18.4% | -17.3% | 6.4% | 30.9% | -10.6%
CCO[C@@H]1CO[C@@]2(CCCN(C(=O)COc3ccccc3OC)C2)C1 | 2.9% | 18.2% | 3.83% | -2.8% | 0.888% | 8.39% | 8.7% | 25.1% | 6.35% | 16.7% | -9.93%
CCn1cc2c(n1)CN(Cc1nccs1)CC2COCC1CC1 (stereo unspecified) | -2.47% | 13.3% | 8.82% | 0.752% | -0.197% | 3.03% | 6.61% | 0.895% | 6.38% | 11.5% | -4.67%
CCn1cc(N2Cc3nc(N4CCN(C)CC4)ncc3C2=O)cn1 | -4.57% | 4% | 4.85% | 8.98% | -1.97% | -13.2% | 15.2% | -0.771% | 6.35% | 12.8% | -11.9%
Cc1ccc2c(ccn2CCC(=O)NC[C@@H]2CCCN3CCCC[C@H]23)c1 | -5.55% | 12% | -3.71% | 5.07% | 4.71% | -6.87% | 14.1% | -2.77% | 3.17% | 10.3% | -4.06%
COCC(=O)N1CC[C@@H]2O[C@H](COCc3ccncc3)CC[C@@H]21 | -3.69% | 18.9% | 10.4% | -8.21% | -4.2% | 9.24% | 16.6% | -0.209% | 1.08% | 17.9% | -0.872%
COCCCN1CCCN(C(C)C(=O)Nc2ccnn2C(C)C)CC1 (stereo unspecified) | 0.586% | -2.7% | -1.72% | -1.48% | 0.195% | 2.08% | 13.9% | -3.67% | 4.95% | -3.66% | -4.29%
CCC1=N[C@@]2(CC[C@@H]3CN(S(=O)(=O)N(C)C)C[C@@H]32)C(=O)N1CC(C)C | -1.28% | 10.4% | -3.92% | 6.82% | -2.07% | 3.23% | -0.696% | -7.21% | 5.29% | 11.5% | -6.8%
O=C(NCc1ccco1)[C@@H]1CCO[C@@H]2CCN(c3ccncn3)C[C@H]21 | 0.562% | 2.67% | 2.84% | 5.63% | -5.02% | -56.5% | 5.64% | 3.81% | 1.04% | -25% | -8.67%
Cc1nc(C)c2c(n1)CCN(C(=O)CC1CC1)CC2 | 3.82% | 10.8% | 4.71% | -10.8% | -5.57% | 2.87% | 21.2% | 10.2% | 3.24% | 12.8% | -3.91%

Reference: ChEMBL document CHEMBL3988442, “University of Dundee, Small-Polar-MMV Screening Library” (2021)
